Compounds without any hit were thinned out: in the full panel of roughly 83,000, 20% have a hit.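 Step 1: grow cells in 96-well plates. Step 2: add test compound at a single concentration. Step 3: incubate 48 h. Step 4: record percent growth.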 Activity calls are given as the source filed them. Rule for the calls: active = growth percent below 10; inactive = the rest.
Key:
Assay in all cases: NCI-60 one-dose screen, 48 h (100 = growth as untreated, 0 = no growth, -100 = all killed)
HCT-15 colon = conditions: 10 µM unless noted
HT29 colon = conditions: 10 µM unless noted
SNB-19 CNS = conditions: 10 µM unless noted
U251 CNS = conditions: 10 µM unless noted
PC-3 prostate = conditions: 10 µM unless noted
SK-MEL-5 melanoma = conditions: 10 µM unless noted
LOX IMVI melanoma = conditions: 10 µM unless noted
SK-MEL-28 melanoma = conditions: 10 µM unless noted
SK-MEL-2 melanoma = conditions: 10 µM unless noted
EKVX NSCLC = conditions: 10 µM unless noted
SN12C renal = conditions: 10 µM unless noted
UO-31 renal = conditions: 10 µM unless noted
TK-10 renal = conditions: 10 µM unless noted
ACHN renal = conditions: 10 µM unless noted
A498 renal = conditions: 10 µM unless noted
CCRF-CEM leukemia = conditions: 10 µM unless noted
MOLT-4 leukemia = conditions: 10 µM unless noted
UACC-62 melanoma = conditions: 10 µM unless noted
CAKI-1 renal = conditions: 10 µM

Measured: growth

COc1cc(NC(C)CCCN2C(=O)c3ccccc3C2=O)c2nc(C)ccc2c1OC (stereo unspecified)
inactive: HCT-15 colon 89.8% | HT29 colon 98.4% | SNB-19 CNS 99.7% | U251 CNS 94.2% | PC-3 prostate 81.1% | SK-MEL-5 melanoma 88.5% | LOX IMVI melanoma 85.7% | SK-MEL-28 melanoma 97.4% | SK-MEL-2 melanoma 96.8% | EKVX NSCLC 96.3% | SN12C renal 92.1% | UO-31 renal 98.1% | TK-10 renal 98.8% | ACHN renal 99.5% | A498 renal 97.5% | MOLT-4 leukemia 73.6%
active: CCRF-CEM leukemia -56.3%

O=C(Nc1ccccc1F)Nc1ccccc1Cl
inactive: HCT-15 colon 106% | HT29 colon 91% | SNB-19 CNS 97.1% | U251 CNS 92.3% | PC-3 prostate 108% | SK-MEL-5 melanoma 84% | UACC-62 melanoma 73.2% | LOX IMVI melanoma 93.3% | SK-MEL-28 melanoma 96.9% | SK-MEL-2 melanoma 109% | EKVX NSCLC 73.2% | SN12C renal 104% | UO-31 renal 98.2% | TK-10 renal 125% | ACHN renal 90.8% | A498 renal 85.8% | CCRF-CEM leukemia 86.9% | MOLT-4 leukemia 69.3%

O=c1[nH]ccc2nc(N3CCC(O)CC3)nc(Nc3cccc(C(F)(F)F)c3)c12
active: SK-MEL-5 melanoma -55.9% | MOLT-4 leukemia 1.19%
inactive: HCT-15 colon 49.9% | HT29 colon 71.6% | SNB-19 CNS 98.9% | U251 CNS 55.2% | PC-3 prostate 30.6% | UACC-62 melanoma 32% | LOX IMVI melanoma 56.2% | SK-MEL-28 melanoma 76.1% | SK-MEL-2 melanoma 25.2% | EKVX NSCLC 83% | SN12C renal 61.4% | TK-10 renal 67.6% | ACHN renal 67.6% | CAKI-1 renal 38.6% | A498 renal 93.6% | CCRF-CEM leukemia 13%

Cc1nccc2c3ccc(OCc4cn(-c5ccc(Br)cc5)nn4)cc3n(CCCc3ccccc3)c12
active: U251 CNS -61% | UACC-62 melanoma 6.16% | LOX IMVI melanoma -39.6% | SK-MEL-28 melanoma -67.6% | UO-31 renal -73.5%
inactive: HCT-15 colon 60.5% | HT29 colon 10.5% | SNB-19 CNS 56.1% | PC-3 prostate 14.1% | SK-MEL-5 melanoma 30.4% | SK-MEL-2 melanoma 107% | EKVX NSCLC 68.9% | SN12C renal 66.9% | TK-10 renal 34.1% | A498 renal 110% | CCRF-CEM leukemia 15% | MOLT-4 leukemia 41.2%

COc1ccc(/C(=C/c2cc(OC)c(OC)c(OC)c2)[N+](=O)[O-])cc1
inactive: SNB-19 CNS 55.2% | PC-3 prostate 35.1% | SK-MEL-5 melanoma 70.7% | EKVX NSCLC 27.9% | A498 renal 87.4%
active: HCT-15 colon -41.3% | HT29 colon -14.2% | U251 CNS 5.34% | UACC-62 melanoma -7.25% | LOX IMVI melanoma -80.3% | SK-MEL-28 melanoma 1.77% | SK-MEL-2 melanoma -13.2% | SN12C renal 5.64% | UO-31 renal -69.1% | TK-10 renal -1.67% | ACHN renal -74% | CCRF-CEM leukemia -7.93% | MOLT-4 leukemia 0.326%

Cc1[nH]c2ccc(F)cc2c1CCNC(=O)C1CCN(C(=O)c2ccc(-c3ccccc3)cc2)CC1
active: HT29 colon 5.89%
inactive: HCT-15 colon 35.2% | SNB-19 CNS 65.3% | U251 CNS 48.7% | PC-3 prostate 23.2% | SK-MEL-5 melanoma 27.4% | LOX IMVI melanoma 48.8% | SK-MEL-28 melanoma 67.7% | SK-MEL-2 melanoma 71.6% | EKVX NSCLC 44.2% | SN12C renal 64.1% | UO-31 renal 36.5% | ACHN renal 52.6% | A498 renal 47.9% | CCRF-CEM leukemia 54.1% | MOLT-4 leukemia 26.9%

O=C(NCCNc1nccc(-c2c(-c3cccc(O)c3)nc3sccn23)n1)c1cc(N2CCOCC2)cc(C(F)(F)F)c1
active: UACC-62 melanoma 8.5%
inactive: HCT-15 colon 92% | HT29 colon 49.2% | SNB-19 CNS 125% | U251 CNS 105% | PC-3 prostate 78.2% | SK-MEL-5 melanoma 58.4% | LOX IMVI melanoma 52.3% | SK-MEL-28 melanoma 44.4% | SK-MEL-2 melanoma 64.5% | EKVX NSCLC 88.6% | SN12C renal 89.8% | UO-31 renal 87.5% | ACHN renal 79.4% | CAKI-1 renal 82.5% | A498 renal 92.8% | CCRF-CEM leukemia 52.9% | MOLT-4 leukemia 68.6%

CCN1CCN(Cc2ccc(NC(=O)Nc3cccc(-n4ccc5c(NC(=O)c6ccccc6)nccc54)c3)cc2C(F)(F)F)CC1
inactive: HCT-15 colon 77% | HT29 colon 75.1% | SNB-19 CNS 89.8% | U251 CNS 76.3% | PC-3 prostate 66.4% | SK-MEL-5 melanoma 43.1% | UACC-62 melanoma 68% | LOX IMVI melanoma 85% | SK-MEL-28 melanoma 82.8% | SK-MEL-2 melanoma 90.6% | EKVX NSCLC 89.8% | SN12C renal 95.7% | UO-31 renal 72.3% | ACHN renal 96% | CAKI-1 renal 81% | A498 renal 90% | CCRF-CEM leukemia 78.7% | MOLT-4 leukemia 112%

CCc1c(C)c2cc(-n3c(-c4ccc(OC)cc4)csc3=N)c(O)c(C)c2oc1=O
active: HCT-15 colon 9.38% | HT29 colon 5.28% | SK-MEL-5 melanoma 4.4% | UACC-62 melanoma 2% | LOX IMVI melanoma 5.9% | CCRF-CEM leukemia 7.21% | MOLT-4 leukemia 6.48%
inactive: SNB-19 CNS 21.7% | U251 CNS 10.8% | PC-3 prostate 12.9% | SK-MEL-28 melanoma 28.6% | SK-MEL-2 melanoma 10.7% | EKVX NSCLC 19.4% | SN12C renal 10.2% | UO-31 renal 14.3% | TK-10 renal 64.7% | A498 renal 17.1%

COc1ccc(NC(=O)COCCOCCNC[C@@H]2C(=O)O[C@H]3[C@H]2CC/C(COC(=O)OC/C2=C/CC[C@@]4(C)O[C@H]4[C@H]4OC(=O)[C@@H](CN(C)C)[C@@H]4CC2)=C\CC[C@@]2(C)O[C@@H]32)c(O)c1C(N)=O
active: SK-MEL-28 melanoma -6.54% | UO-31 renal 2.07% | TK-10 renal -0.421% | CCRF-CEM leukemia -9.68% | MOLT-4 leukemia -5.18%
inactive: HCT-15 colon 17.1% | HT29 colon 14% | SNB-19 CNS 94.1% | U251 CNS 80.8% | PC-3 prostate 80.2% | SK-MEL-5 melanoma 85.7% | LOX IMVI melanoma 35.1% | SK-MEL-2 melanoma 68.3% | EKVX NSCLC 81.5% | SN12C renal 40% | A498 renal 96.2%

COc1ccc(-c2nn(-c3ccc(NC(=O)c4ccc(Cl)c(C(F)(F)F)c4)cc3)cc2-c2ccncc2)cc1Cl
active: HCT-15 colon -26% | HT29 colon -39.5% | SK-MEL-5 melanoma -69.3% | UACC-62 melanoma -14.6% | LOX IMVI melanoma -63.9% | SK-MEL-2 melanoma 4.6% | UO-31 renal -26.8% | CAKI-1 renal -33.6% | A498 renal -5.21% | MOLT-4 leukemia 1.35%
inactive: SNB-19 CNS 42.7% | U251 CNS 13.5% | PC-3 prostate 23.2% | SK-MEL-28 melanoma 50.2% | EKVX NSCLC 34.8% | SN12C renal 44.3% | ACHN renal 27.3% | CCRF-CEM leukemia 23.4%

O=C(O)c1ccc2nc(-c3ccc(OCCCCCOc4ccc(-c5nc6ccc(C(=O)O)cc6[nH]5)cc4)cc3)[nH]c2c1
active: SK-MEL-5 melanoma 3.26% | TK-10 renal -2.6%
inactive: HCT-15 colon 74.3% | HT29 colon 51.4% | SNB-19 CNS 59.6% | U251 CNS 96.4% | PC-3 prostate 90% | UACC-62 melanoma 53% | LOX IMVI melanoma 82% | SK-MEL-28 melanoma 46.9% | SK-MEL-2 melanoma 101% | EKVX NSCLC 113% | SN12C renal 62.2% | UO-31 renal 90.5% | A498 renal 53.6% | CCRF-CEM leukemia 76.1% | MOLT-4 leukemia 87.7%

Cc1ccc(-c2cn3cc([N+](=O)[O-])ccc3n2)cc1
inactive: HCT-15 colon 80.2% | HT29 colon 91.6% | SNB-19 CNS 92.1% | U251 CNS 85.6% | PC-3 prostate 77.1% | SK-MEL-5 melanoma 58.9% | LOX IMVI melanoma 58.3% | SK-MEL-28 melanoma 94.3% | SK-MEL-2 melanoma 71.5% | EKVX NSCLC 67.4% | SN12C renal 75.3% | UO-31 renal 57.2% | ACHN renal 73.4% | A498 renal 57.6% | CCRF-CEM leukemia 52.6% | MOLT-4 leukemia 57.6%

NC(=S)NNC1CCCCC1
inactive: HCT-15 colon 99.7% | HT29 colon 94.4% | SNB-19 CNS 101% | PC-3 prostate 87.7% | SK-MEL-5 melanoma 95.1% | UACC-62 melanoma 95.7% | LOX IMVI melanoma 97.6% | SK-MEL-28 melanoma 111% | SK-MEL-2 melanoma 97.3% | EKVX NSCLC 89.9% | SN12C renal 95.7% | UO-31 renal 72.6% | TK-10 renal 97.2% | A498 renal 100% | CCRF-CEM leukemia 84.9% | MOLT-4 leukemia 70.9%

O=c1c2ccccc2sc2c(NCCN3CCOCC3)nc3ccccc3c12
inactive: HCT-15 colon 27.1% | SNB-19 CNS 79.3% | U251 CNS 42.3% | PC-3 prostate 43.2% | SK-MEL-5 melanoma 54.8% | UACC-62 melanoma 33.3% | SK-MEL-28 melanoma 69.4% | SK-MEL-2 melanoma 102% | EKVX NSCLC 70.9% | SN12C renal 59.4% | UO-31 renal 47.6% | A498 renal 43.7% | CCRF-CEM leukemia 36.3% | MOLT-4 leukemia 37%
active: HT29 colon 8.68% | LOX IMVI melanoma 5.67%

CCNc1cc(S(=O)(=O)O)ccc1C
inactive: HCT-15 colon 105% | HT29 colon 102% | SNB-19 CNS 104% | U251 CNS 98.3% | PC-3 prostate 90.5% | SK-MEL-5 melanoma 102% | LOX IMVI melanoma 97.2% | SK-MEL-28 melanoma 108% | SK-MEL-2 melanoma 100% | EKVX NSCLC 101% | SN12C renal 99.8% | UO-31 renal 101% | TK-10 renal 101% | ACHN renal 113% | A498 renal 102% | CCRF-CEM leukemia 89.7% | MOLT-4 leukemia 92.3%

O=C(Cn1c2ccccc2c2ccncc21)N/N=C\c1ccc2ccccc2c1
inactive: HCT-15 colon 23.8% | SNB-19 CNS 40.5% | PC-3 prostate 13.8% | SK-MEL-5 melanoma 15.4% | LOX IMVI melanoma 19.4% | SK-MEL-28 melanoma 58.3% | SK-MEL-2 melanoma 63.8% | EKVX NSCLC 55.8% | SN12C renal 19.9% | TK-10 renal 55.1% | A498 renal 85.1% | CCRF-CEM leukemia 50.4% | MOLT-4 leukemia 41.7%
active: HT29 colon -8.93% | U251 CNS -25.9% | UACC-62 melanoma 7.54% | UO-31 renal -28.3% | ACHN renal 4.98%
